PubChem BioAssay
Active and inactive are the calls of the source.

test: osmotic lysis modulators in infected erythrocytes, primary screen, PSAC antagonist project, cell-based, P. falciparum Indochina, OD700, 3 h (AID 1156); conditions: higher = more signal, called active from +8 up or from −8 down

z-score, inactive:
[N-]=[N+]=NCc1ccccc1C[C@]1(C(=O)NCC(O)CO)N=C(c2ccc(OCCCO)cc2)O[C@H]1c1ccccc1CN=[N+]=[N-] (stereo not given in full) 1.81
NCCCCCCNC(=O)[C@H]1C[C@H]2C(=O)N[C@@H](Cc3ccccc3)C(=O)N2[C@H]1c1ccc(O)cc1 0.731
CCCCC(=C=CC[C@@H](O)c1ccc(OCCO)cc1)C[C@@H](O)COCc1ccccc1 -0.0577
O=C(O)[C@]1(Cc2ccccc2)N=C(c2ccc(OCCCO)cc2)O[C@@H]1c1ccccc1 -1.2
CC(C)C(=C=CC[C@@H](O)c1ccccc1OCCO)C[C@@H](O)COCc1ccccc1 -1.43
O=C1O[C@@H](c2ccccc2)[C@@H](c2ccccc2)N2[C@@H](c3ccc(O)cc3)[C@]3(C(=O)Nc4ccccc43)[C@@H](C(=O)Nc3nc4ccccc4s3)[C@H]12 -0.492
O=C(N1CCCCC1)[C@@]1(Cc2ccccc2)COC(c2ccc(OCCCO)cc2)=N1 1.32
CO[C@H]1O[C@H](CO)[C@@H](OC(=O)Nc2ccc(C(F)(F)F)cc2)[C@H](OC(=O)Nc2ccc3c(c2)OCO3)[C@H]1OC(=O)Nc1ccc2c(c1)OCO2 0.61
COc1cc(CO)cc(I)c1O[C@H]1C=C(C(=O)NCCO)C[C@@H](NCc2ccccc2F)[C@@H]1O 3.59
CCCNC(=O)[C@@]1(c2ccc([N+](=O)[O-])cc2)CC(=O)N(C2CCCCC2)[C@@H]1c1ccc(CO)cc1I 3.38
CCOC(=CC(=O)OC)CC(O)c1cccc(Cl)c1 (stereo not given) 0.898
Cc1ccc(S[C@]2(C(=O)NC(C)C)CC(=O)N(Cc3ccccc3C(F)(F)F)[C@@H]2c2ccc(CO)cc2I)cc1 1.03
CO[C@H]1O[C@H](CO)[C@@H](OC(=O)c2ccc(Br)cc2)[C@@H]2OC(=O)[C@@H](Cc3ccc4ccccc4c3)C/C=C/C[C@H](Cc3ccc4ccccc4c3)C(=O)O[C@@H]12 -1.15
COC(=O)[C@@]1(Cc2ccc(OC)cc2)[C@H]2c3cc(C(=O)N(C)C)n(Cc4nc5ccccc5[nH]4)c3C[C@H]2CN1C(=O)c1ccccc1 0.482
COCCCNC(=O)[C@]1(Cc2ccccc2N=[N+]=[N-])N=C(c2ccc(OCCCO)cc2)O[C@@H]1c1ccccc1N=[N+]=[N-] 1.41
